Measurements reported in PubChem BioAssay (EPA / NIEHS).
Values joined by “and” are separate entries in the source; they are usually repeats but may differ in a detail not shown here. Equal entries are not always repeated. Some compounds were tested as several samples or in several runs, with calls that do not always agree. Active and inactive are the calls of the source. Rule for the calls: active = hit-call score of the fitted dose curve at least 0.9, where 1 is the maximum; inactive = score below 0.9.

How the values were obtained:
[1] = read-out: Tissue Factor, F3 (gene 2152); assay: BSK_LPS_TissueFactor: BioMAP Diversity Plus: LPS Assay for Tissue Factor Biomarker Activity (AID 2283084); details: primary human HUVEC with PBMC; actives raise or lower the signal
Summary of the method: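 HUVEC/PBMC co-culture, LPS-activated; CD142 ELISA read 24 h post-dose; bidirectional curve fit vs DMSO negative control.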

[2] = read-out: Tumor necrosis factor (Homo sapiens) (UniProt P01375); assay: BSK_LPS_TNFa: BioMAP Diversity Plus: LPS Assay for Tumour Necrosis Factor alpha (TNFa) Biomarker Activity (AID 2283085); details: primary human HUVEC with PBMC; actives raise or lower the signal
Summary of the method: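 Human umbilical vein endothelial cells co-cultured with PBMC and stimulated with LPS. TNFa was measured by ELISA 24 h after chemical dosing, fitted bidirectionally relative to DMSO.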

[3] = read-out: Vascular cell adhesion molecule 1 (VCAM1), VCAM1 (gene 7412); assay: BSK_LPS_VCAM1: BioMAP Diversity Plus: LPS Assay for Vascular cell adhesion molecule 1 (VCAM1) Biomarker Activity (AID 2283086); details: primary human HUVEC with PBMC; actives raise or lower the signal
Summary of the method: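 Human umbilical vein endothelial cells co-cultured with PBMC and stimulated with LPS; VCAM-1 measured by ELISA 24 h after dosing. Bidirectional curve fitting against DMSO baseline; cytotoxicity tracked in parallel by SRB total-protein staining.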

[4] = read-out: CD38, CD38 (gene 952); assay: BSK_SAg_CD38: BioMAP Diversity Plus: SAg Assay for CD38 Biomarker Activity (AID 2283087); details: primary human HUVEC with PBMC; actives raise or lower the signal
Summary of the method: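 Human HUVEC plus PBMC co-culture stimulated with superantigen; CD38 measured by ELISA 24 h after chemical dosing. Fluorescence read-out, bidirectional fit against DMSO; cytotoxicity tracked in parallel by SRB and Alamar Blue.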

[5] = read-out: CD40, CD40 (gene 958); assay: BSK_SAg_CD40: BioMAP Diversity Plus: SAg Assay for CD40 Biomarker Activity (AID 2283088); details: primary human HUVEC with PBMC; actives raise or lower the signal
Summary of the method: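 HUVEC/PBMC co-culture, 24 h post-dose; CD40 by ELISA, fluorescence intensity; bidirectional fit vs DMSO negative control.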

[6] = read-out: CD69, CD69 (gene 969); assay: BSK_SAg_CD69: BioMAP Diversity Plus: SAg Assay for CD69 Biomarker Activity (AID 2283089); details: primary human HUVEC with PBMC; actives raise or lower the signal;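 for AC50: cell surface CD69 protein quantified by ELISA with fluorescence detection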
Summary of the method: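 ELISA, fluorescence read-out: CD69 on human umbilical vein endothelial cell + PBMC co-culture, 24 h post-dosing. Gain or loss of signal fitted bidirectionally against DMSO baseline.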

[7] = read-out: Monocyte Chemoattractant Protein-1 (MCP1), CCL2 (gene 6347); assay: BSK_SAg_MCP1: BioMAP Diversity Plus: SAg Assay for Monocyte Chemoattractant Protein-1 (MCP1) Biomarker Activity (AID 2283090); details: primary human HUVEC with PBMC; actives raise or lower the signal
Summary of the method: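 MCP-1 levels in the endothelial–PBMC SAg co-culture were quantified by ELISA at 24 h post-dosing; both increases and decreases versus DMSO scored. Cytotoxicity monitored by SRB total protein in parallel cultures.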

[8] = read-out: E-selectin (Homo sapiens) (UniProt P16581); assay: BSK_SAg_Eselectin: BioMAP Diversity Plus: SAg Assay for Eselectin Biomarker Activity (AID 2283091); details: primary human HUVEC with PBMC; actives raise or lower the signal
Summary of the method: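 E-selectin ELISA readout at 24 h post-dosing in human umbilical vein endothelial cell/PBMC co-culture; gain or loss of signal fitted relative to DMSO baseline.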

[9] = read-out: Monokine induced gamma interferon (MIG), CXCL9 (gene 4283); assay: BSK_SAg_MIG: BioMAP Diversity Plus: SAg Assay for Monokine induced gamma interferon (MIG) Biomarker Activity (AID 2283092); details: primary human HUVEC with PBMC; actives raise or lower the signal
Summary of the method: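 ELISA readout of MIG/CXCL9; primary human umbilical vein endothelial cells co-cultured with peripheral blood mononuclear cells; 24 h post-dose; gain/loss fit vs DMSO baseline.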

[10] = BSK_SAg_PBMCCytotoxicity: PBMC Cytotoxicity Assessment in the BioMAP Diversity Plus: SAg Assay (AID 2283093); details: primary human HUVEC with PBMC;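 note: PBMC viability measured as Alamar Blue reduction fluorescence at 546/580 nm; fitted both ways against DMSO so a hit may be loss or gain of signal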;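 for AC50: PBMC superantigen activated with SEB plus TSST-1 one hour after compound addition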
Summary of the method: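 HUVEC/PBMC co-culture; PBMC exposed to chemical 1 h before SEB and TSST-1 activation (20 ng/mL each), incubated 90 h, then Alamar Blue 6 h, fluorescence 546/580 nm. Bidirectional fit versus DMSO baseline.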

Measured: AC50

E-selectin (Homo sapiens), sequence (P16581 whole entry, looked up): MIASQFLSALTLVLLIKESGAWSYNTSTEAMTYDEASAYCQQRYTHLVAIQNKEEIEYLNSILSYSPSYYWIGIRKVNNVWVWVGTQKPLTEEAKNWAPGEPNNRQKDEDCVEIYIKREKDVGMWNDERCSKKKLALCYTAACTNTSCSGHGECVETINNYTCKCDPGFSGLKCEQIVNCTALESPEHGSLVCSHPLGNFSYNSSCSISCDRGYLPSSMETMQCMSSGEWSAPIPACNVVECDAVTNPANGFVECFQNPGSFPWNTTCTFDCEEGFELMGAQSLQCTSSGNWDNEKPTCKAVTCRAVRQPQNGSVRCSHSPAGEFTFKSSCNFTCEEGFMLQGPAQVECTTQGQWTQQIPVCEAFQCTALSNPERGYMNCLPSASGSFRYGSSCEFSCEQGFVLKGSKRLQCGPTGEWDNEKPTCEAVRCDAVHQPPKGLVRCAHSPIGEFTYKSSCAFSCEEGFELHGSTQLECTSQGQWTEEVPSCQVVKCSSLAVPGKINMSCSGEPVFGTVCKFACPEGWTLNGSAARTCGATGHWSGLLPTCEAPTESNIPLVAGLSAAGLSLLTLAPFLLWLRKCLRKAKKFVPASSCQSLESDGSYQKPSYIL
Tumor necrosis factor (Homo sapiens), sequence (P01375 whole entry, looked up): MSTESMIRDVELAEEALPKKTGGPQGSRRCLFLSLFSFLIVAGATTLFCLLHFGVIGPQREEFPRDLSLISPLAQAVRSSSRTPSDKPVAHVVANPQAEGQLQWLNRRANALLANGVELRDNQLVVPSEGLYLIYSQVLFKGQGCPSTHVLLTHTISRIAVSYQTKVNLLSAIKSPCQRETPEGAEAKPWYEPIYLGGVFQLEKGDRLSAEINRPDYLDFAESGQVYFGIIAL

CCCCN(CCCC)N=O
inactive: [1] | [2] | [3] | [4] | [5] | [6] | [7] | [8] | [9] | [10]

O=S(=O)(F)C(F)(F)C(F)(F)C(F)(F)C(F)(F)C(F)(F)C(F)(F)C(F)(F)C(F)(F)F
inactive: [1] | [2] | [3] | [4] | [6] | [7] | [8] | [9] | [10]

CC(C)(C)c1ccc(O)cc1
inactive: [1] | [2] | [3] | [4] | [6] | [7] | [8] | [9]

c1ccc2c(c1)Nc1ccccc1S2
active: [2] 0.148 µM | [5] 26.8 µM | [10] 2.19 µM
inactive: [1] | [3] | [4] | [6] | [7] | [8] | [9]

CC(C)Nc1ccc(Nc2ccccc2)cc1
active: [1] 8.74 µM | [2] 12.7 µM | [3] 10.2 µM | [4] 4.14 µM | [5] 13.1 µM | [6] 3.37 µM | [7] 6.2 µM | [8] 5.98 µM | [9] 9.5 µM | [10] 0.016 µM

CC(Cl)CN(C)C (stereo unspecified)
active: [7] 0.0162 µM | [8] 20 µM
inactive: [1] | [2] | [3] | [4] | [5] | [6] | [9] | [10]

C=CC(=O)OCC(F)(F)C(F)F
active: [2] 54.6 µM and 54 µM | [3] 38 µM and 24.3 µM | [4] 24.2 µM and 36.9 µM | [5] 37.2 µM and 35.3 µM | [6] 38.5 µM and 30 µM | [7] 34.3 µM and 20.4 µM | [8] 30.4 µM and 17.6 µM | [9] 53.5 µM and 45.4 µM | [10] 15.1 µM
inactive: [1] | [10]

CCOP(=S)(OCC)SCSc1ccc(Cl)cc1
active: [3] 13.2 µM | [4] 20 µM | [6] 20 µM | [7] 20 µM | [8] 20 µM | [10] 13 µM
inactive: [1] | [2] | [9]

COP(=O)(CCC(=O)NCO)OC
inactive: [1] | [2] | [3] | [4] | [5] | [6] | [7] | [8] | [9] | [10]

c1ccc(OP(Oc2ccccc2)Oc2ccccc2)cc1
inactive: [1] | [2] | [3] | [4] | [5] | [6] | [7] | [8] | [9] | [10]

CCOP(=S)(NC(C)C)Oc1ccccc1C(=O)OC(C)C (stereo unspecified)
active: [2] 4.8 µM
inactive: [1] | [3] | [4] | [5] | [6] | [7] | [8] | [9] | [10]

O=C(O)C(Cl)Cl
inactive: [1] | [2] | [3] | [4] | [5] | [6] | [7] | [8] | [9] | [10]

CCOP(=S)(OCC)SCSCC
inactive: [1] | [2] | [3] | [4] | [5] | [6] | [7] | [8] | [9] | [10]

CCC(C)(C)c1ccc(O)cc1
inactive: [1] | [2] | [3] | [4] | [5] | [6] | [7] | [8] | [9] | [10]

CCCCN(CCCC)SN(C)C(=O)Oc1cccc2c1OC(C)(C)C2
inactive: [1]
active: [2] 35 µM | [3] 25.7 µM | [4] 31.4 µM | [5] 26.2 µM | [6] 27.6 µM | [7] 37 µM | [8] 32.6 µM | [9] 32.1 µM | [10] 25 µM

ClC1=C(Cl)C2(Cl)C3C(Cl)C(Cl)CC3C1(Cl)C2(Cl)Cl (stereo unspecified)
active: [1] 31.5 µM | [2] 32.7 µM | [3] 29.2 µM | [4] 29.7 µM | [6] 27.5 µM | [7] 33.6 µM | [8] 32.3 µM | [9] 34.4 µM | [10] 13.8 µM

Nc1ccc(Cl)cc1
inactive: [1] | [2] | [3] | [4] | [6] | [7] | [8] | [9] | [10]

O=c1ssc(Cl)c1Cl
inactive: [2]
active: [1] 8.4 µM | [3] 6.59 µM | [4] 4.94 µM | [6] 6.02 µM | [7] 5.35 µM | [8] 4.28 µM | [9] 9 µM | [10] 4.21 µM

NC(=O)C(F)(F)C(F)(F)F
inactive: [1] | [2] | [3] | [4] | [6] | [7] | [8] | [9] | [10]

Cc1ccc([N+](=O)[O-])cc1C
inactive: [1] | [2] | [3] | [4] | [6] | [7] | [8] | [9] | [10]

CCN(CC)c1ccccc1
inactive: [1] | [2] | [3] | [4] | [6] | [7] | [8] | [9] | [10]
